Experiment [1] deals with Rap guanine nucleotide exchange factor 3 (Homo sapiens) (UniProt O95398). Briefly: Confirmatory qHTS for antagonist of cAMP-regulated guanine nucleotide exchange factor 3 (EPAC1) (AID 1645880). Note: nearly all actives have a fitted effect of over 55% in size. Note: potency is the fitted concentration of half-maximal effect. Summed up: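 Nucleotide exchange uses 100 nM EPAC1, 250 nM RAP1B-BODIPY-GDP and 50 uM GDP, with compounds in a concentration-titration series. After 5 min at room temperature, fluorescence (480 nm ex/540 nm em) is read every 5 min for 30 min. Data are normalized to control ATA and DMSO.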
Chain of Rap guanine nucleotide exchange factor 3 (Homo sapiens) (O95398 whole entry, looked up): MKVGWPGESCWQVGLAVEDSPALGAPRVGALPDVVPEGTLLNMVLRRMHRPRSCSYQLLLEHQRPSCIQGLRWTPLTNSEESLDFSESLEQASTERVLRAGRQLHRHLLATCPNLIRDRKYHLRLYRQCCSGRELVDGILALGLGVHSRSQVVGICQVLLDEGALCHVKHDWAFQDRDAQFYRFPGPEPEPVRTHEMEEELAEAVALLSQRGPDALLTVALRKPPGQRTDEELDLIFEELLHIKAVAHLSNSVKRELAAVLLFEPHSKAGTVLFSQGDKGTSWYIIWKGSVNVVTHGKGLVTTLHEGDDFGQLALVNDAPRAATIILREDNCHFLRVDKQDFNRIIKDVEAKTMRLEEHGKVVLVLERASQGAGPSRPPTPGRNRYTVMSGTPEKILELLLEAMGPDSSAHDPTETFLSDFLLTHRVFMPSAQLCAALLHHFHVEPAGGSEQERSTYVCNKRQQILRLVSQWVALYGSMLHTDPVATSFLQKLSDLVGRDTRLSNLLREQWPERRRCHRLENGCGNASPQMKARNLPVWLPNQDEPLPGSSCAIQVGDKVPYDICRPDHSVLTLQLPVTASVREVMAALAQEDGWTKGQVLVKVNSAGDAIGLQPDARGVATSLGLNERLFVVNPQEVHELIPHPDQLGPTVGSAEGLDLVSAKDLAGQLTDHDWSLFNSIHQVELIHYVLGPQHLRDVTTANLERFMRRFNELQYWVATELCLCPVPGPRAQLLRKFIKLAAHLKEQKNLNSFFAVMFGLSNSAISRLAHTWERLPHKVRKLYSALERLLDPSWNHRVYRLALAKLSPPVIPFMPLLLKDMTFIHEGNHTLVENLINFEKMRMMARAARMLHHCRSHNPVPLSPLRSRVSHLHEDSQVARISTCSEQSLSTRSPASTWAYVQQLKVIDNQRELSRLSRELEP
A general note: In qHTS, concentration-response curves come from the screen itself.

For experiment [2] the target is unchanged. Description: Confirmatory qHTS for agonist of cAMP-regulated guanine nucleotide exchange factor 3 (EPAC1) (AID 1645881).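 Note: EPAC1 catalysed release of BODIPY-GDP from Rap1B seen as fluorescence loss; 100% = effect of cAMP agonist control; nearly all actives have a fitted effect of over 75% in size.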
The target of experiment [3] is Rap guanine nucleotide exchange factor 4 (Homo sapiens) (UniProt Q8WZA2). Description: Confirmatory qHTS for agonist of cAMP-regulated guanine nucleotide exchange factor 4 (EPAC2) (AID 1645884).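 Note: nucleotide exchange releases bodipy-GDP from Rap1 and this lowers its fluorescence; % is set by controls: 0 for no effect and ±100 for the full control effect; nearly all actives have a fitted effect of over 65% in size.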
Chain of Rap guanine nucleotide exchange factor 4 (Homo sapiens) (Q8WZA2 whole entry, looked up): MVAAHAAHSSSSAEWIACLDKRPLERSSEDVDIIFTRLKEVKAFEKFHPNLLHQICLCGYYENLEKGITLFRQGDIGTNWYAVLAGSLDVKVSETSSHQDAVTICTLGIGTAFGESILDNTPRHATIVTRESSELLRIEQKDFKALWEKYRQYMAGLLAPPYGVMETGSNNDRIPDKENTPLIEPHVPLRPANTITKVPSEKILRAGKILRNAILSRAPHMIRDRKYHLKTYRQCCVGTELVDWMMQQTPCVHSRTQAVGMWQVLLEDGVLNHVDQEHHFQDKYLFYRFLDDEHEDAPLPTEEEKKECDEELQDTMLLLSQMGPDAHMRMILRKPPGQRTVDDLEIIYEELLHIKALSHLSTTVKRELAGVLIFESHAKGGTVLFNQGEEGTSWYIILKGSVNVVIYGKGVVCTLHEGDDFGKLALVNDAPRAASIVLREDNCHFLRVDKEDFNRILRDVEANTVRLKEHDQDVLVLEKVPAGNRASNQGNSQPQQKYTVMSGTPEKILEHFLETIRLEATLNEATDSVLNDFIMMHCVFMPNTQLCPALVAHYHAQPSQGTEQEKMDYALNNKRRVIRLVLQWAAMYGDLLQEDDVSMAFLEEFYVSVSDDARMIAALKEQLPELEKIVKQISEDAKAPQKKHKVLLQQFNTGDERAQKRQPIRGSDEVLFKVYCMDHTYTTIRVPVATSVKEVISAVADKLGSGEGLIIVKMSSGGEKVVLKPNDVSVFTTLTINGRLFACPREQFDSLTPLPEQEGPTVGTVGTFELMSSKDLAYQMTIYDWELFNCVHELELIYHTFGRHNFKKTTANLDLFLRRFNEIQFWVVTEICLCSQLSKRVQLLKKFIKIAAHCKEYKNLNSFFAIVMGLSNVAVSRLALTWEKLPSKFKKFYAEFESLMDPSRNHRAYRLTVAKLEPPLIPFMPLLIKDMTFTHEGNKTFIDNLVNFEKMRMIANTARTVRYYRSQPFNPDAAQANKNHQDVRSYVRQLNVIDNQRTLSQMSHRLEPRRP
Experiment [4] has the same target. Briefly: Confirmatory qHTS for antagonist of cAMP-regulated guanine nucleotide exchange factor 4 (EPAC2) (AID 1645885). For activity change, negative = inhibition: % is set by controls: 0 for no effect and ±100 for the full control effect. Note: nearly all actives have a fitted effect of over 25% in size. Note: potency is the fitted concentration of half-maximal effect.
Experiment [5] deals with Rap guanine nucleotide exchange factor 3 (Homo sapiens) (UniProt O95398). Briefly: Counterscreen qHTS for antagonist of cAMP-regulated guanine nucleotide exchange factor 3 (EPAC1) (AID 1645888).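 Note: fluorescence loss as bound BODIPY-GDP is released from Rap1B; % of control where 0% means no effect.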 Summed up:
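Rap1B–BODIPY-GDP (250 nM) with 50 uM GDP; compounds pin-transferred to 9.74 nM–152 uM final (activator) or from 7.32 nM upwards (inhibitor). Fluorescence Ex/Em 480/540 nm read at 5 and 30 min, then after adding cAMP or buffer, at room temperature.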
For orientation: Counterscreens check selectivity or assay interference.

Results filed as inconclusive are left out. A number with no mark means an inactive call. Active and inactive are the calls of the source. Calls come from the whole dose curve; as a rule, active = well fitted curve in the direction sought with a large enough effect; inconclusive = small, poorly fitted or top-dose-only effect, or another doubt; inactive = no such curve, though single readings can be large; an effect the other way counts as inactive or inconclusive.

As for `CC1(C(=O)Nc2ccc(Cl)cc2)Cc2c(-c3cccc(C(N)=O)c3)ccnc2O1` (stereo not given), the Potency result in experiment [1], in experiment [2] and in experiment [4] was “inactive” throughout. Further, the activation in experiment [3] was 9.22% [at 17.1 µM, percent relative to cAMP agonist control]. In experiment [5], the activity change, negative = inhibition is 3.15% [at 30.8 µM].
`Cc1ccc(OCCn2cccn2)c(C)c1`: the Potency entry in experiment [1], in experiment [2], in experiment [3], in experiment [4] and in experiment [5] was “inactive” throughout.
In the case of `CC(SC1=NCCN1S(=O)(=O)c1ccc(F)cc1)c1ccccc1` (stereo not given), the Potency result in experiment [1], in experiment [2], in experiment [3] and in experiment [5] was “inactive” throughout. Moreover, the Potency in experiment [4] was 12 µM (active).
On to `Cc1cc(OC(C)C(=O)NCCc2c[nH]c3ccccc23)c2c(C)cc(=O)oc2c1` (stereo not given), for which the Potency entry in experiment [1], in experiment [2], in experiment [3], in experiment [4] and in experiment [5] was “inactive” throughout.
Consider `Cc1cc(O)c(C(=O)/C=C/c2cccc([N+](=O)[O-])c2)c(=O)o1`, for which the Potency in experiment [1] was 33.8 µM (active). The Potency result in experiment [2], in experiment [3], in experiment [4] and in experiment [5] was “inactive” in each case.
As to `COc1cnc(-c2ccccn2)nc1Oc1cccc(Cl)c1`, the Potency entry in experiment [1], in experiment [2], in experiment [3] and in experiment [5] was “inactive” throughout. Also, the Potency in experiment [4] was 10.7 µM (active).
On to `CCNC(=O)C1(C)CCN(C(=O)c2ccc(C(=O)OC)cc2)C1` (stereo not given), for which the Potency result in experiment [1], in experiment [2], in experiment [3], in experiment [4] and in experiment [5] was “inactive” in each case.
For `C/C(=N\NC(=O)c1cc2ccccc2cc1O)c1cc2ccccc2o1`, the Potency in experiment [1] is 37.9 µM (active). The Potency entry in experiment [2], in experiment [3], in experiment [4] and in experiment [5] was “inactive” throughout.
As to `COc1ccc(CN2C(=O)CN(S(C)(=O)=O)CC2(C)C(=O)Nc2c(C)cccc2C)cc1OC` (stereo not given), the Potency entry in experiment [1], in experiment [2] and in experiment [4] was “inactive” in each case. For the same compound, the activation in experiment [3] is 5.79% [at 17.1 µM, percent relative to cAMP agonist control]. Besides, in experiment [5], the activity change, negative = inhibition was -5.99% [at 30.8 µM].
`O=C1NC(=Nc2ccccc2)S/C1=C\C=C\c1ccco1`: the Potency in experiment [1] was 16.9 µM (active). Also, the Potency result in experiment [2], in experiment [3], in experiment [4] and in experiment [5] was “inactive” throughout.
As for `COc1ccc(S(=O)(=O)N2CCC[C@H]2C(=O)N2CCC[C@H]2C(=O)N[C@@H](C)c2ccccc2)cc1C`, the Potency result in experiment [1], in experiment [2] and in experiment [4] was “inactive” in each case. Further, the activation in experiment [3] is 1.42% [at 17.1 µM, percent relative to cAMP agonist control]. Besides, the activity change, negative = inhibition in experiment [5] was 6.49% [at 30.8 µM].
For the compound `COc1cccc(C2=NN(C(=O)c3ccco3)C(O)(C(F)(F)F)C2)c1` (stereo not given), the Potency entry in experiment [1], in experiment [2] and in experiment [4] was “inactive” throughout. For the same compound, in experiment [3], the activation was 1.71% [at 17.1 µM, percent relative to cAMP agonist control]. Besides, the activity change, negative = inhibition in experiment [5] was -10.8% [at 30.8 µM].
With `COc1ccccc1C(=O)NC(=O)COC(=O)C1CC1`, the Potency result in experiment [1], in experiment [2], in experiment [3], in experiment [4] and in experiment [5] was “inactive” throughout.
Take `CCCCOc1ccccc1NC(=O)Cn1c(-c2cncs2)nc2ccccc21`: the Potency result in experiment [1], in experiment [2], in experiment [3], in experiment [4] and in experiment [5] was “inactive” each time.
In the case of `CC(C)c1ccc(NS(=O)(=O)c2cn(C)c(=O)n(C)c2=O)cc1`, the Potency result in experiment [1], in experiment [2], in experiment [3] and in experiment [5] was “inactive” in each case. Further, the Potency in experiment [4] was 6.01 µM (active).
Take `CSCc1cc(N(C)c2ccccc2)nc(-c2ccccc2)n1`: the Potency result in experiment [1], in experiment [2], in experiment [3] and in experiment [5] was “inactive” each time. Also, the Potency in experiment [4] is 6.01 µM (active).
Consider `COC(=O)CNc1cc(S(=O)(=O)N2CCCCC2)ccc1Oc1cccc(C)c1`, for which the Potency entry in experiment [1], in experiment [2], in experiment [3], in experiment [4] and in experiment [5] was “inactive” throughout.
Take `CC(C)[C@H](NC(=O)NCCc1ccc(F)cc1)C(=O)O`: the Potency entry in experiment [1], in experiment [2] and in experiment [4] was “inactive” in each case. Besides, in experiment [3], the activation was 8.32% [at 17.1 µM, percent relative to cAMP agonist control]. The activity change, negative = inhibition in experiment [5] was -8.58% [at 30.8 µM].
With `Cc1ccc(N(CCC#N)C(=O)COC(=O)c2ccccc2SCC(=O)N2CCCC2)cc1`, the Potency entry in experiment [1], in experiment [2], in experiment [3], in experiment [4] and in experiment [5] was “inactive” each time.
For `CC(C)(C)n1cnc2cc(NCc3ccccc3Cl)ccc21`, in experiment [1], the Potency was 84.9 µM (active). Also, the Potency entry in experiment [2], in experiment [3], in experiment [4] and in experiment [5] was “inactive” each time.
For `COc1cc(Cl)c(C)cc1NC(=O)CSc1cc(Cl)ccc1Cl`, the Potency in experiment [1] is 67.5 µM (active). Besides, the Potency entry in experiment [2], in experiment [3], in experiment [4] and in experiment [5] was “inactive” in each case.
As to `CCc1cccc(C)c1Nc1c(-c2cccs2)nc2ncccn12`, the Potency entry in experiment [1], in experiment [2], in experiment [3], in experiment [4] and in experiment [5] was “inactive” throughout.
Turning to `O=C(/C=C/c1ccccc1)c1cc(Br)ccc(=O)c1O`, in experiment [1], the Potency was 12 µM (active). For the same compound, the Potency result in experiment [2], in experiment [3], in experiment [4] and in experiment [5] was “inactive” each time.
As to `CC(C)Cc1csc(NC(=O)c2ccc(Cl)cc2)c1C(=O)O`, the Potency entry in experiment [1], in experiment [2] and in experiment [4] was “inactive” each time. For the same compound, the activation in experiment [3] was 0% [at 17.1 µM, percent relative to cAMP agonist control]. In addition, the activity change, negative = inhibition in experiment [5] was -11.2% [at 30.8 µM].
Turning to `Cc1nn(CSc2c(F)c(F)c(F)c(F)c2F)c(C)c1[N+](=O)[O-]`, the Potency result in experiment [1], in experiment [2] and in experiment [4] was “inactive” in each case. Also, in experiment [3], the activation was 0.798% [at 17.1 µM, percent relative to cAMP agonist control]. Moreover, the activity change, negative = inhibition in experiment [5] was -18.4% [at 30.8 µM].
On to `NS(=O)(=O)c1cc(C(=O)NC2CCSc3ccccc32)ccc1Cl` (stereo not given), for which the Potency in experiment [1] was 13.5 µM (active); in experiment [4], 30.1 µM (active). For the same compound, the Potency result in experiment [2], in experiment [3] and in experiment [5] was “inactive” each time.
For the compound `CC1CN(C(=O)CCC(=O)NCc2cccc(Cl)c2)c2ccccc2S1` (stereo not given), the Potency entry in experiment [1], in experiment [2], in experiment [3], in experiment [4] and in experiment [5] was “inactive” each time.
For `CSCCC(NC(=O)c1ccc(Cl)cc1)C(=O)OCC(=O)N1CCCC1=O` (stereo not given), the Potency result in experiment [1], in experiment [2] and in experiment [4] was “inactive” each time. Moreover, the activation in experiment [3] is 10.4% [at 17.1 µM, percent relative to cAMP agonist control]. For the same compound, in experiment [5], the activity change, negative = inhibition was 5.02% [at 30.8 µM].
`O=C(CCN1C(=O)/C(=C/c2cccs2)SC1=S)Nc1ccc(C(=O)O)c(O)c1`: the Potency in experiment [1] is 79.4 µM (active). Besides, the Potency result in experiment [2] and in experiment [4] was “inactive” throughout. Also, in experiment [3], the activation is 0.91% [at 17.1 µM, percent relative to cAMP agonist control]. The activity change, negative = inhibition in experiment [5] is 19.6% [at 30.8 µM].
Turning to `CN1C(=O)Cc2cc(S(=O)(=O)N3CCN(c4ccccc4F)CC3)ccc21`, the Potency result in experiment [1], in experiment [2], in experiment [3], in experiment [4] and in experiment [5] was “inactive” in each case.
`COc1cc(OC)c(CNC2CCCCCC2)cc1Br`: the Potency result in experiment [1], in experiment [2], in experiment [3], in experiment [4] and in experiment [5] was “inactive” in each case.
Regarding `CO/N=C/c1ccc(Sc2ccccc2)c([N+](=O)[O-])c1`, the Potency result in experiment [1], in experiment [2] and in experiment [4] was “inactive” in each case. For the same compound, in experiment [3], the activation is 6.03% [at 17.1 µM, percent relative to cAMP agonist control]. In addition, the activity change, negative = inhibition in experiment [5] is -14.9% [at 30.8 µM].
In the case of `COc1ccc(C2=Cc3ccccc3C(CC(=O)C3CC3)N2c2ccc(C#CCCO)cc2)cc1` (stereo not given), the Potency entry in experiment [1], in experiment [2] and in experiment [4] was “inactive” in each case. Besides, in experiment [3], the activation is 14.6% [at 17.1 µM, percent relative to cAMP agonist control]. In experiment [5], the activity change, negative = inhibition was -1.57% [at 30.8 µM].
Regarding `CCOc1ccc(-n2c(=O)[nH]cc(C(=O)Nc3ccc(OC)c(OC)c3)c2=O)cc1`, the Potency result in experiment [1], in experiment [2], in experiment [3], in experiment [4] and in experiment [5] was “inactive” throughout.
Turning to `CC(C)C[C@H](NC(=O)[C@H](Cc1ccccc1)n1c(=O)[nH]c2ccccc2c1=O)C(=O)N1CCC(C(=O)O)CC1`, the Potency result in experiment [1], in experiment [2], in experiment [3], in experiment [4] and in experiment [5] was “inactive” throughout.
For the compound `O=C(c1ccccc1)c1ccc2nc(-c3ccco3)c(-c3ccco3)nc2c1`, in experiment [1], the Potency was 4.78 µM (active). For the same compound, the Potency result in experiment [2], in experiment [3], in experiment [4] and in experiment [5] was “inactive” each time.
In the case of `Oc1ccc(Br)cc1C=Nc1cccn2cc(-c3ccccc3)nc12`, the Potency in experiment [1] is 84.9 µM (active); in experiment [4], 75.7 µM (active). Besides, the Potency result in experiment [2], in experiment [3] and in experiment [5] was “inactive” throughout.
